Compound activity deposited in PubChem BioAssay by The Scripps Research Institute Molecular Screening Center.
MITF primary – inhibitors of human MITF. 650,000 tested, 0.91% active. O75030. inhibition, % at 2.6 µM. AlphaScreen MITF homodimerization, bead proximity signal. AID 1259374; in the data active = inhibition above about 50%;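 note: 0% = vehicle wells with protein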
Target sequence (O75030 whole entry, looked up): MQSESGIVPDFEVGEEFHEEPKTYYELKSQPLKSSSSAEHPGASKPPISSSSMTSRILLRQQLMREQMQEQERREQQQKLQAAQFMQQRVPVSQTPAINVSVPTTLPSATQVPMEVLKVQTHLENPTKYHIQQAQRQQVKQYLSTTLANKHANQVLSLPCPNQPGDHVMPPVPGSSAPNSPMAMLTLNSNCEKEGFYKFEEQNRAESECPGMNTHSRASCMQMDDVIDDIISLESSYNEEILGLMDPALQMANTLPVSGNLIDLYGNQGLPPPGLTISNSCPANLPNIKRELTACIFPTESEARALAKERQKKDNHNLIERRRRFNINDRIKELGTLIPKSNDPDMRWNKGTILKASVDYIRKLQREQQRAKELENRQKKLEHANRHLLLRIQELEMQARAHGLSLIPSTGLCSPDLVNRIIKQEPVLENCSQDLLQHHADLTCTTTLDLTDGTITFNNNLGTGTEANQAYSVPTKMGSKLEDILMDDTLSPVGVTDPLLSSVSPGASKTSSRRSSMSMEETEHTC
TEAD-YAP block – TEAD-YAP interaction inhibition; HEK-TIYL cells, TEAD-Gal4/YAP UAS-luciferase luminescence; inhibition, % at 9.12 µM; 640,000 tested, 1.4% active; in the data active = inhibition above about 32%;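 note: 0% = median of test compound wells and 100% = reference inhibitor wells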
GPR151 activ – activates the human receptor GPR151 | activation, % at 11.2 µM | PathHunter beta-arrestin GPR151 cells, luminescence | 650,000 tested, 1% active | Q8TDV0; in the data active = activation above about 4.9%;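 note: 0% = median of compound wells and 100% = cells with positive control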
FBW7 activator – activators of human E3 ligase FBW7. Q969H0. AlphaScreen FBW7–phospho-cyclin E peptide binding, activator screen. normalized activity (activation), % at 26.1 µM. AID 1259310. 650,000 tested, 0.13% active; in the data active = normalized activity above about 1.9%;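 note: purified mutant Fbw7 with reduced substrate affinity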
* marks the source's active call; other numbers are inactive results. Compounds with a hit are over-represented: about 3.5% of the library has one in this group of screens.

SMILES	MITF primary	TEAD-YAP block	GPR151 activ	FBW7 activator
O=C(c1csc(-c2cc3ccccc3[nH]2)n1)N1CCOCC1	13	-16	-1	0
CCOc1ccc(-c2nc3cc(N)ccc3o2)cc1	-2	76*	-6	0
COc1cccc(NC(=O)CSC2=C(C#N)C(c3cccs3)CC(=O)N2)c1 (stereo unspecified)	-11	40*	1	0
C(=N\Nc1nn[nH]n1)/c1ccc(N2CCOCC2)cc1	58*	-5	0	0
N#C/C(=C(/O)c1cccc([N+](=O)[O-])c1)c1nnc(N2CCOCC2)n1-c1ccccc1	-1	4	-1	0
Cc1cc(OCCCN2CCOCC2)ccc1C(C)C	18	-17	-1	0
NC(=O)C1(N2CCCCC2)CCN(CC(=O)Nc2ccc(F)c(Cl)c2)CC1	5	-6	-1	0
CC[n+]1c(/C=C2\Sc3ccccc3N2C)ccc2ccc(C)cc21	1	77*	0	0
CN(C)CCOCCOc1cccc(Oc2ccccc2)c1	51	-9	2	0
Fc1ccc(NC(=S)NNC(=S)NCC2CCCO2)c(F)c1 (stereo unspecified)	3	-11	-2	0
O=C(Nc1ccc(Oc2ccccc2)cc1)c1cccc(S(=O)(=O)N2CCOCC2)c1	3	34*	1	0
COc1ccc(CCNc2nc(NCc3cccnc3)ncc2C)cc1	2	40*	1	0
Cc1ccc(C)c(NC(=O)C2(C)CC3c4ccccc4C2c2ccccc23)c1 (stereo unspecified)	11	4	1	0
COc1ccc(CNC(=O)CSc2nc3cc4c(cc3cc2C#N)OCCO4)cc1	4	61*	3	0
CCOC(=O)c1[nH]c(C)c(C(=O)Nc2ccc(F)cc2C)c1C	8	47*	0	0
COc1ccc2c(c1)OC(C)CN(CC(=O)NCCCc1ccncc1)C2 (stereo unspecified)	-7	4	-2	0
COc1cccc(C2CC(c3cccs3)=NN2C(=O)CSc2nnc(CNC(=O)c3ccccc3)n2Cc2ccccc2)c1OC (stereo unspecified)	6	8	0	0
Cc1ccc(S(=O)(=O)N(CC(=O)N2CCC(C)CC2)C(=O)N2CCN(C)CC2)cc1	-10	-1	1	0
COc1ccccc1NC(=O)CC(NCCc1ccccc1)C(=O)O (stereo unspecified)	17	9	-3	1
Cc1ccc(N(CC(=O)NC2CCCCC2)C(=O)CCC(=O)Nc2nccs2)cc1C	10	1	0	0
CCOC(=O)c1ccc2nc(NC(=O)/C=C/c3ccc([N+](=O)[O-])cc3)sc2c1	-10	-3	-2	0
O=C(CCc1ccccc1)c1ccc2c(c1)OCCCO2	0	-62	1	0
CCOCCn1ccc2c(OCC(=O)Nc3ccc(F)cc3F)cccc2c1=O	6	4	2	0
COc1ccc(/C=N/NC(=O)c2cc([N+](=O)[O-])ccc2O)cc1	-5	33*	-9	0
Cc1ccc(N=C(NN)c2ccc3ccccc3n2)cc1	37	92*	-1	0
SMILES	MITF primary	TEAD-YAP block	GPR151 activ	FBW7 activator
O=C(Nc1ccc(Cl)cc1)c1cc([N+](=O)[O-])ccc1O	11	72*	-10	0
CCN1CCN(C(c2cccs2)c2ccc3cccnc3c2O)CC1 (stereo unspecified)	18	88*	1	0
CCCOC(=O)C1=C(C)NC2=C(C(=O)CC(c3ccc(OC)c(OC)c3)C2)C1c1cccc(Cl)c1 (stereo unspecified)	8	35*	0	1
Nc1ccc(-c2cc3ccccc3oc2=O)cc1	-4	70*	0	0
CC(O)c1nc2ccccc2n1CC(=O)Nc1ccccc1Oc1ccccc1 (stereo unspecified)	3	0	0	0
CS(=O)(=O)Nc1ccc(-c2nnc(SCC(=O)Nc3ccccc3F)o2)cc1	6	37*	0	0
CC(C)n1cnc2c(NCc3cccnc3)nc(Nc3nccc4ccccc34)nc21	6	32*	0	0
COc1cc(OC)c(C=Nc2ccc(O)cc2)cc1Br	12	6	1	0
COc1cc(C)c(NC(=O)Cn2cc(C(C)=O)c3ccccc32)cc1C	9	22	-1	0
Cc1cc(C(=O)CCl)c(C)n1Cc1ccco1	33	5	-2	0
C=CS(=O)(=O)c1ccc(C(C)(C)C)cc1	19	68*	3	0
C/C(=N\NC(=O)CNC(=O)C1COc2ccccc2O1)c1ccccc1 (stereo unspecified)	-26	10	-1	0
